Laboratory results from PubChem BioAssay AID652054 (National Center for Advancing Translational Sciences (NCATS), 2013).
Among all 360,000 compounds or so, about 9,100 (2.5%) were called active. Roughly 4% stayed inconclusive and do not appear here. No stated cut-off is given here; in the data, active means max response below about -50%; inconclusive means no clear call, values can overlap the other calls; inactive means above that. Only a selection was taken, and actives are over-represented in it overall.
On the % scale 0 is the no-effect control and ±100 the full control effect.

These compounds were tested against D(3) dopamine receptor (Homo sapiens) (UniProt P35462) (assay: qHTS of D3 Dopamine Receptor Antagonist: qHTS). Conditions: D3R cells, DiscoveRx beta-arrestin luminescence, antagonist mode; stronger effect = lower value.
Chain of D(3) dopamine receptor (Homo sapiens) (P35462 whole entry, looked up): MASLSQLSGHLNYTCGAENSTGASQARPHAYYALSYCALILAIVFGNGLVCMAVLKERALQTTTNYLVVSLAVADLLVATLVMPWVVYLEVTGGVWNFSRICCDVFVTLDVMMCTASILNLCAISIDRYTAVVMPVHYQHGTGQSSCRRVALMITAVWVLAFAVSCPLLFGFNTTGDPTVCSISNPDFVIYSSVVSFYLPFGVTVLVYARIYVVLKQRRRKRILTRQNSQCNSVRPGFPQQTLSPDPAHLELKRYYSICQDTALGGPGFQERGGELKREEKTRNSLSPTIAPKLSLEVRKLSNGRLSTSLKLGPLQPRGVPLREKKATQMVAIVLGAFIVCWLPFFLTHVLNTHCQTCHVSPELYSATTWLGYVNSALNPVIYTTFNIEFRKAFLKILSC
Method in brief: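 Cells plated overnight at 1500 cells/well, then exposed to library compounds with dopamine controls for 90 minutes at 37 degrees C. DiscoveRx reagent added for 30–60 minutes at room temperature; luminescence read, quantitative HTS format.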
In the case of `O=C(Nc1cccc2ccccc12)c1[nH]c(-c2ccccc2)c2c1C(=O)N(C1CC1)C2=O`, the max response, negative = inhibition is reported as 81% (inactive).
For `Cc1cccc(C)c1NC(=O)c1ccc(CN2CCc3ccccc3C2)cc1`, the max response, negative = inhibition was -84.7% (active).
`CC1(C(=O)NS(=O)(=O)c2cccc(OC(F)F)c2)CCN1C(=O)COc1ccc(Cl)cc1` (stereo not given) was tested, and the max response, negative = inhibition was 0% (inactive).
In the case of `COCCCn1cc(CN2CC(N(C)C)CS2(=O)=O)nn1` (stereo not given), the max response, negative = inhibition is reported as -10.8% (inactive).
With `Cc1ccc(C(=O)NC2CCN(C(=O)N3CCOCC3)CC2)cc1` the max response, negative = inhibition was 11.7% (inactive).
For `CNCC(O)CN1CCN(c2ccccc2OC)CC1` (stereo not given), the max response, negative = inhibition was 4.65% (inactive).
With `CSCCC(c1nnnn1Cc1ccccc1)N1CCN(C/C=C/c2ccccc2)CC1` (stereo not given) the max response, negative = inhibition was -87.8% (active).
In the case of `CC(C)OC(=O)CC(=O)CC(O)c1cccc([N+](=O)[O-])c1` (stereo not given), the max response, negative = inhibition is reported as -17.6% (inactive).
`COc1cccc(OC)c1C(=O)N1CCN(Cc2ccccc2F)CC1` was tested, and the max response, negative = inhibition was -6.64% (inactive).
In the case of `COc1cccc(CN(C)CC(O)COC(c2ccccc2)c2ccccc2C)c1` (stereo not given), the max response, negative = inhibition is reported as -10.2% (inactive).
For `COc1ccc(-c2ccc(C(=O)NCCN3CCOCC3)c3occc23)c(C)c1`, the max response, negative = inhibition was -78.2% (active).
With `Cc1nn(C)cc1CNC(=O)Nc1ccc(Cl)cc1` the max response, negative = inhibition was 6.1% (inactive).
With `CCCNC(=O)C1(C)CCN1C(=O)Cc1ccc(-c2ccccc2)cc1` (stereo not given) the max response, negative = inhibition was -20.6% (inactive).
With `COc1ccc(OC)c(NC(=O)c2cc(-c3cc(F)ccc3OCC3CCCO3)n[nH]2)c1` (stereo not given) the max response, negative = inhibition was 8.86% (inactive).
In the case of `Cc1ccc2cc(/C=N/Nc3ccc(C(=O)O)cc3)c(Cl)nc2c1`, the max response, negative = inhibition is reported as 13.3% (inactive).
In the case of `CCCCN1CC(N2CCN(Cc3cccc(C)c3)CC2)CS1(=O)=O` (stereo not given), the max response, negative = inhibition is reported as 0.736% (inactive).
`Cc1cc2cc3n(c2nn1)N=C(Cl)CC3` was tested, and the max response, negative = inhibition was 10.6% (inactive).
For `COc1ccc(CCNC(=O)COC(=O)/C=C/c2cccs2)cc1OC`, the max response, negative = inhibition was -11.9% (inactive).
In the case of `CC1(C(=O)NCc2ccc3c(c2)OCO3)CCN1CCc1ccccc1` (stereo not given), the max response, negative = inhibition is reported as -10.3% (inactive).
In the case of `CC(=O)Nc1ccc(NC(=O)CCCNC(=O)c2ccc(Cl)cc2)cc1`, the max response, negative = inhibition is reported as -16.5% (inactive).
With `O=C(NC(=O)c1ccccc1)Nc1ccccc1O` the max response, negative = inhibition was -13.1% (inactive).
With `COc1ccc(S(=O)(=O)N2CCCC2)c(C)c1C` the max response, negative = inhibition was -3.98% (inactive).
With `COc1ccc(NC(=S)N2CCC(NC(=O)c3cccc(F)c3)CC2)cc1` the max response, negative = inhibition was -3.67% (inactive).
For `CC(=O)NC1CC2CCCC(C1)N2CC(=O)Nc1ccccc1` (stereo not given), the max response, negative = inhibition was -23% (inactive).
`COCCNc1nc(N)c([N+](=O)[O-])c(N2CCCCCC2)n1` was tested, and the max response, negative = inhibition was 16.7% (inactive).
With `C[C@H](O)[C@@H]1C(=O)N2CCc3c([nH]c4ccccc34)[C@@H]2C[C@@H]1N(C)C(=O)Nc1ccc(F)cc1` the max response, negative = inhibition was -19.9% (inactive).
In the case of `O=C(CC1NCCNC1=O)Nc1cc(Cl)cc(Cl)c1` (stereo not given), the max response, negative = inhibition is reported as 20.6% (inactive).
In the case of `Brc1ccc2nc(-c3ccccc3)c(Cc3ccccc3)n2c1`, the max response, negative = inhibition is reported as 23.1% (inactive).
With `Cn1ncc([N+](=O)[O-])c1C(=O)Nc1cc(Cl)ccc1Cl` the max response, negative = inhibition was 0% (inactive).
In the case of `COC(=O)c1ccccc1N=NNc1ccc([N+](=O)[O-])cc1`, the max response, negative = inhibition is reported as 8.12% (inactive).
In the case of `CN1OC[C@@H]2CN(C(=O)c3ccc(-c4ccccc4)cc3)[C@H](c3ccc(-c4cccc(F)c4)cc3)C[C@@H]21`, the max response, negative = inhibition is reported as -51.6% (active).
In the case of `O=C(CCCn1c(=O)[nH]c2cc(Cl)ccc2c1=O)NCCN1CCN(c2ccccc2)CC1`, the max response, negative = inhibition is reported as -29.2% (inactive).
In the case of `O=C(NNC(=O)c1ccccc1O)c1ccccc1O`, the max response, negative = inhibition is reported as 5.67% (inactive).
`O=C1NC[C@H](CCCCN2CCN(CCc3ccccc3)C(=O)C2=O)N(CC2CCCCC2)C1=O` was tested, and the max response, negative = inhibition was 2.55% (inactive).
In the case of `CC(=O)Nc1cnc(-c2ccc(O)cc2C)cn1`, the max response, negative = inhibition is reported as 12.9% (inactive).
In the case of `O=C(Cc1csc(Nc2nc(=S)[nH]c3ccccc23)n1)NCCCN1CCN(c2cccc(Cl)c2)CC1`, the max response, negative = inhibition is reported as -83.7% (active).
With `O=C(CCn1c(=O)[nH]c2ccccc2c1=O)NCCCN1CCN(c2cccc(Cl)c2)CC1` the max response, negative = inhibition was -71.4% (active).
With `COc1ccc(-c2ccc(C(=O)NC(C)C)c3occc23)c(C)c1` the max response, negative = inhibition was 19.9% (inactive).
In the case of `CN(Cc1ccccc1)Cc1ccccc1F`, the max response, negative = inhibition is reported as -76.7% (active).
For `CNc1ccc([N+](=O)[O-])cc1C(=O)O`, the max response, negative = inhibition was -6.53% (inactive).
In the case of `O=C(NCc1ccco1)C1(c2ccc(Cl)cc2)CCCC1`, the max response, negative = inhibition is reported as -5.37% (inactive).
`Cn1c(-c2ccc(F)cc2)cnc1SCC(=O)NCc1ccco1` was tested, and the max response, negative = inhibition was -51.9% (active).
With `COc1cc(CCN=Cc2ccccc2O)c([N+](=O)[O-])cc1OC` the max response, negative = inhibition was 2.41% (inactive).
With `CCCNC(=O)c1cc(C2CCCN(C(=O)c3ccc4c(c3)CCO4)C2)on1` (stereo not given) the max response, negative = inhibition was 3.62% (inactive).
With `COc1ccc(CCNC(=O)c2cc3sccc3n2C)cc1OC` the max response, negative = inhibition was -72% (active).
